The values below come from PubChem BioAssay AID1851 (National Center for Advancing Translational Sciences (NCATS), 2009).

Where “and” joins values, the source holds several entries; their conditions need not be identical. Identical values can stand only once. The whole screen tested about 16,000 compounds, of which about 5,700 (36%) were called active. Inconclusive results (about 24%) are left out. The list shows a part of the results. Unmarked numbers belong to inactive results. The call rests on the fitted dose curve; in most records, active means well fitted curve in the direction sought with a large enough effect; inconclusive means small, poorly fitted or top-dose-only effect, or effect the other way; inactive means no such curve, though single readings can be large or run the other way.
On the % scale 0 is the no-effect control and ±100 the full control effect.

In the assay the target is Cytochrome P450 1A2 (Homo sapiens) (UniProt P05177). Put plainly: Cytochrome panel assay with activity outcomes. As to conditions: recombinant CYP, pro-luciferin dealkylation, luminescence, p450-cyp1a2; series mostly up to 57.1 µM; activity, negative = inhibition: at the top concentration.
Cytochrome P450 1A2 (Homo sapiens), sequence (P05177 whole entry, looked up): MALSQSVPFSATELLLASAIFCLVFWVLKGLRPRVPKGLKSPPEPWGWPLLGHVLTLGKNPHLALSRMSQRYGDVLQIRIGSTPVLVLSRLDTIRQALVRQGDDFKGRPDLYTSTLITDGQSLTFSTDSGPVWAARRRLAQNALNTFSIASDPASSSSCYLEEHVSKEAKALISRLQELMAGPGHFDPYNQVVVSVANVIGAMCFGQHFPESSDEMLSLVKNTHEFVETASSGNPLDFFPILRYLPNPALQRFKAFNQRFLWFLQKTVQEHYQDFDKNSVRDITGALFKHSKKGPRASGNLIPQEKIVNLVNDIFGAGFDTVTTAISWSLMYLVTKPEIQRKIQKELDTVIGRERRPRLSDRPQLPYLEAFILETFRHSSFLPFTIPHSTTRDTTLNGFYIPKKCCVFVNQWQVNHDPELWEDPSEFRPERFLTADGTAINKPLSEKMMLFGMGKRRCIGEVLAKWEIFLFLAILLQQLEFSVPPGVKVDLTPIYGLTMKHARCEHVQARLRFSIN
As usually defined, the AC50 is the concentration at which the activity in the assay is half-maximal. For `O=C(c1ccco1)N1CCC2(CC1)CN(c1ccccc1)C2`, the AC50 entry is “inactive”.

Regarding `CSCC[C@@H]1NC(=O)C/C=C\[C@@H](C)COC(=O)[C@@H](C)COC1=O`, the activity, negative = inhibition was 4.43% [at 11.4 µM].

Take `O=C(C/C=N/OCc1ccc(F)cc1Cl)c1cnc(-c2ccccc2)s1`: the AC50 is 1.78 µM (active).

Take `CC(C)NC1(C(N)=O)CCN(Cc2ccccc2)CC1`: the activity, negative = inhibition was 7.61% [at 2.29 µM].

Consider `CCNCCCNCCCNCCCNCC`, for which the “activity, negative = inhibition” value was -9.81%.

Turning to `CCN(CC)C(=O)CSc1nc2ccc(NC(=O)CSc3nnc(COc4ccccc4C)n3C)cc2s1`, the “activity, negative = inhibition” value was -15.6%.

For the compound `Cc1oc(-c2ccccc2F)nc1CSCC(=O)NCc1ccc2c(c1)OCO2`, the AC50 was 1.58 µM (active).

As to `CCOC(=O)C1=C(CSc2nc(-c3ccccc3)ccc2C#N)OC(N)=C(C#N)C1c1ccc(OC)cc1` (centres undefined), the AC50 was 2 µM (active).

Consider `Cc1ccc(C(C2C(=O)CC(C)(C)CC2=O)C2C(=O)CC(C)(C)CC2=O)s1`, for which the “activity, negative = inhibition” value is -22.3%.

For `CC(=O)Nc1ccc(C(=O)NNC(=O)CCc2ccccc2)cc1`, the “activity, negative = inhibition” value is -1.45%.

Turning to `CC(C)(C)n1nc(-c2ccc(Cl)cc2)c2c(N)ncnc21`, the AC50 is 1 µM (active).

For `CC(C)NC(=O)N1CCC2(CC1)CCN(C(=O)c1ccncc1)CC2`, the “activity, negative = inhibition” value was -10.1%.

In the case of `COc1ncc2nc(-c3cc(F)cc(F)c3)c(=O)n(C)c2n1`, the AC50 is 2 µM (active).

As to `O=C(CN1CCCC1)N/N=C/c1ccc(-c2cccc(Cl)c2)o1`, the AC50 is 8.91 µM (active).

`CN1CCN(c2ncc3nc(-c4cc(F)cc(F)c4)c(=O)n(C4CC4)c3n2)CC1`: the AC50 was 15.8 µM (active).

On to `CC(C)(N=NC(C)(C)C1=NCCN1)C1=NCCN1`, for which the “activity, negative = inhibition” value is -3.55% [at 11.4 µM].

As to `Cc1ccc(NC(=O)/C(=C\c2cccnc2)NC(=O)c2ccco2)cc1`, the “activity, negative = inhibition” value was -29.4%.

Take `N#Cc1cccc(NC(=O)N2CC[C@@]3(CCCNC3)C2)c1`: the “activity, negative = inhibition” value was -17.6%.

Turning to `COc1ccc(O[C@H]2C=C[C@@H](c3ccccc3)O[C@H]2COC(=O)CC/C(C)=N\O[C@@H](C)c2cn([C@H](CO)Cc3ccccc3)nn2)cc1`, the activity, negative = inhibition is -0.286% [at 11.4 µM] and -5.55% [at 11.4 µM].

As to `Cn1c(CCN2CCCCC2)nc2cc([N+](=O)[O-])ccc21`, the “activity, negative = inhibition” value is -14.1%.

Take `N#Cc1cccc(-c2cncnc2NCc2cccnc2)c1`: the AC50 was 5.01 µM (active).

Consider `CO[C@@H]1/C=C\CC(=O)N[C@@H](C)C(=O)OC[C@@H](OC)[C@H](C)/C=C\CC(=O)OC[C@H]1C`, for which the activity, negative = inhibition was -4.89% [at 11.4 µM].

With `CO[C@@H]1COC(=O)C/C=C\[C@H](C)[C@H](OC)COC(=O)[C@H]2CCCN2C(=O)C/C=C\[C@H]1C`, the activity, negative = inhibition is 1.02% [at 11.4 µM].

`COc1ccccc1N/C(=N/S(=O)(=O)c1ccc(C)cc1)c1ccc(Cl)cc1`: the “activity, negative = inhibition” value was -27.1%.

As for `COc1cccc(C(=O)Nc2nc3c(s2)CN(C)CC3)c1`, the AC50 is 12.6 µM (active).

With `COc1ccc(C(C(=O)NC2CCCCC2)N(C(=O)CCCC(=O)Nc2ccccn2)c2ccc3c(c2)OCCO3)cc1` (centres undefined), the “activity, negative = inhibition” value was 5.6%.

Take `CC(C)Cn1c(-c2nn(C)cc2Cl)n[nH]c1=S`: the AC50 was 25.1 µM (active).

Take `O=S(=O)(/N=C(/Nc1ccc(F)cc1F)c1ccc(Cl)cc1)c1ccccc1`: the “activity, negative = inhibition” value was 9.3%.

Regarding `CCc1cccc(C)c1NC(=O)CSc1nc2ccc(N3C(=O)c4ccccc4C3=O)cc2s1`, the “activity, negative = inhibition” value was -15.9%.

For `Cc1nc2sccc2c(=O)n1-c1cccc(Cl)c1`, the AC50 is 11.2 µM (active).

Regarding `CCOC(=O)N/N=C1/C[C@@H](O)[C@@H](O)[C@@H]2[C@@H]3C(=O)N(Cc4ccccc4)C(=O)[C@H]3CC[C@@H]12`, the activity, negative = inhibition is -3.55% [at 11.4 µM].

Turning to `COc1cc(CNC(=O)CCCC/C=C\C(C)C)ccc1O`, the AC50 is 1.58 µM (active) and 3.16 µM (active).

Take `CCCS(=O)(=O)N1CCCC(C(=O)NCCCN2CCN(c3ccccc3F)CC2)C1` (centres undefined): the “activity, negative = inhibition” value is 18.4%.

With `CCOC(=O)c1c(-c2ccc(C)cc2)csc1NC(=O)C1CC=CCC1C(=O)O` (centres undefined), the AC50 is 12.6 µM (active).

Consider `CC(C)NCCOCCSc1ccc(Cl)cc1`, for which the AC50 was 5.01 µM (active).

Turning to `CN(C)Cc1ccccc1-c1nccc(Nc2ccc(F)cc2)n1`, the AC50 was 3.16 µM (active).

Regarding `Cc1ccc(C(=O)C2CCNCC2)cc1`, the “activity, negative = inhibition” value was -9.47%.

Take `c1ccc(SCCc2ccncc2)cc1`: the AC50 is 447 nM (active) and 200 nM (active).

As for `Cc1nc2cnc(N3CCNCC3)nc2n(Cc2ccc(F)cc2)c1=O`, the AC50 was 12.6 µM (active).

As for `C=C1C(=O)C=C2CN(C(=O)c3ccccc3)[C@@](Cc3ccc(OC)cc3)(C(=O)OC)[C@@H]12`, the AC50 was 15.8 µM (active).

`c1ccc2c(CC3=NCCN3)cccc2c1`: the “activity, negative = inhibition” value was -10.3% [at 25.6 µM].

Consider `C=C(CC)C(=O)c1ccc(OCC(=O)O)c(Cl)c1Cl`, for which the activity, negative = inhibition was -13.9% [at 25.6 µM].

In the case of `C=CCNC(=S)N1CCN(c2ncc3c(=O)c(C(=O)O)cn(CC)c3n2)CC1`, the “activity, negative = inhibition” value was -12.9%.

As to `Cc1cccc(CSCCNC(=O)c2ccc(N(C)S(=O)(=O)c3ccccc3)cc2)c1`, the “activity, negative = inhibition” value is -9.88%.

Consider `Cc1noc(C)c1C(=O)N1CCC2(CCN(Cc3ccccc3)CC2)CC1`, for which the “activity, negative = inhibition” value was -5.81%.

As to `N=C1SCC(=O)N1c1nc(-c2ccccc2)cs1`, the AC50 is 1.41 µM (active).

On to `CCCN1C(=O)C(NC(C)=O)c2cc(OC)ccc21` (centres undefined), for which the AC50 is 7.08 µM (active).

Consider `CCn1c(SCC(=O)NC2CCCCC2)nc2c(c1=O)SC(C)C2` (centres undefined), for which the AC50 was 14.1 µM (active).

For the compound `Cc1ccc(NNS(=O)(=O)c2ccc(C)cc2)cc1`, the AC50 was 2.82 µM (active).

As to `O=c1n(-c2ccccc2)c(=O)n2n1CC[C@H]1/C(=N\OC[C@@H](O)COCc3ccco3)[C@H]3O[C@@H]3[C@@H](O)[C@@H]12`, the activity, negative = inhibition is -3.26% [at 11.4 µM] and -7.74% [at 11.4 µM].

Consider `CCS(=O)(=O)N1CCC(C(=O)NCC2CCCO2)CC1` (centres undefined), for which the “activity, negative = inhibition” value is -7.48%.

For the compound `CC(C)Nc1cc(C(F)(F)F)nc(-c2ccccn2)n1`, the AC50 is 1.58 µM (active).

Regarding `CCOc1c(OC(C)=O)ccc(/C=C2\N=C(SCC)SC2=O)c1[N+](=O)[O-]`, the AC50 is 0.631 µM (active).

Turning to `CC(=O)OC1COC(N2CCc3cc([N+](=O)[O-])ccc32)C(OC(C)=O)C1OC(C)=O` (centres undefined), the “activity, negative = inhibition” value was 0.819%.

As for `CSC1=C(C#N)C(c2ccccc2Cl)C2=C(N1)c1ccccc1C2=O` (centres undefined), the AC50 is 0.708 µM (active).

As for `O=S(=O)(c1ccccc1)N1CCC2(CC1)CN(c1ccccn1)C2`, the “activity, negative = inhibition” value is -4.84%.

Consider `Cn1cccc1C(=O)N1CCC2(CCN(Cc3nccs3)CC2)CC1`, for which the “activity, negative = inhibition” value was -6.85%.

Regarding `CCCn1c(-c2cccs2)nc2nc3ccccc3nc21`, the AC50 was 1.78 µM (active).

For `O=C(Cc1ccccc1)NC1CCN(S(=O)(=O)c2ccc(C(=O)O)cc2)CC1`, the “activity, negative = inhibition” value is 15.4%.

`COc1ccc(N2C(=O)CCC(C(=O)O)C2c2ccc(F)cc2)cc1` (centres undefined): the “activity, negative = inhibition” value was 3.19%.

For the compound `Cc1c(C)c(C)c(CC2(C)CSC2)c(CC2(C)CSC2)c1C`, the activity, negative = inhibition was -16.1% [at 11.4 µM].

On to `O=C1[C@@H]2C=CC=CC2=NC(=S)N1CCN1CCC(=C(c2ccc(F)cc2)c2ccc(F)cc2)CC1`, for which the “activity, negative = inhibition” value is -5.13%.

With `Nc1cc(N)nc(SCC(=O)c2ccccc2)n1`, the “activity, negative = inhibition” value was -16.7%.

As to `FC(F)(F)c1ccc(N2CCN(c3cc(-c4ccccc4)nc4ncnn34)CC2)nc1`, the AC50 was 10 µM (active).

As for `Cn1cccc1CC(=O)N/N=C\c1cccs1`, the AC50 is 15.8 µM (active).

For the compound `O=C(c1cc(C(F)(F)F)cc(C(F)(F)F)c1)N1CCC2(CC1)CN(c1ccccn1)C2`, the “activity, negative = inhibition” value was -5.11%.

Consider `COc1ccc(-c2cc(C(F)(F)F)n3nc(C(=O)NCc4ccco4)c(Cl)c3n2)cc1`, for which the AC50 was 3.55 µM (active).

As for `COCc1c(C(=O)OCC(=O)N2c3ccccc3NC(=O)C2(C)C)oc2ccccc12`, the AC50 was 0.562 µM (active).

As to `COc1ccc(CSc2nnnn2C)cc1[N+](=O)[O-]`, the AC50 was 14.1 µM (active).

For `O=C(NCCc1ccc(Cl)cc1)C1CCN(S(=O)(=O)N2CCC3(CC2)OCCO3)CC1`, the “activity, negative = inhibition” value is -3.74%.

Consider `C[C@@H](C(=O)Nc1ccc2ccccc2c1)[C@H]1C[C@]1(C)[C@H](NC(=O)Oc1ccc(F)cc1)c1ccccc1`, for which the “activity, negative = inhibition” value is -20.8%.

Turning to `Cn1cc(/C=N/n2cnc3sc4c(c3c2=O)CCCC4)c2ccccc21`, the AC50 was 14.1 µM (active).

On to `CCOc1ccc(N(CCC#N)S(=O)(=O)c2ccc(OC)cc2)cc1`, for which the “activity, negative = inhibition” value is 2.01%.

With `CSc1nnc(-c2ccc(Cl)cc2Cl)o1`, the AC50 is 2.51 µM (active).

In the case of `CCOC(=O)C(C)n1cnc2c(oc3ccccc32)c1=O` (centres undefined), the AC50 is 5.62 µM (active).

As to `CCOC(=O)c1c(NC(=S)Nc2ccccc2)sc2c1CCN(CCc1ccccc1)C2`, the AC50 was 15.8 µM (active).

With `c1cn(-c2ccnc(-c3ccc4c(c3)OCO4)n2)cn1`, the AC50 was 0.0251 µM (active).

In the case of `NS(=O)(=O)c1cc2c(cc1Cl)NC(CSCc1ccccc1)=NS2(=O)=O`, the “activity, negative = inhibition” value was -0.403% [at 25.6 µM].

For `CCCCC/C=C\C[C@H](O)/C=C\c1cccc(C[C@H](O)CCCCO)n1`, the “activity, negative = inhibition” value is -3.33%.

With `COc1ncc2nc(-c3ccc(F)cc3)c(=O)n(CCc3ccccc3)c2n1`, the AC50 was 0.398 µM (active).

For the compound `Cc1nnc(NC(=O)CCC(=O)NCc2cccs2)s1`, the “activity, negative = inhibition” value was -18%.

In the case of `C[C@]1(OC(=O)/C=C\c2ccccc2)C[C@@H](O)[C@@]2(O)C=CO[C@@H](O[C@H]3O[C@@H](CO)[C@@H](O)[C@@H](O)[C@@H]3O)[C@H]21`, the activity, negative = inhibition was -7.84% [at 25.6 µM].

Consider `CC(C)OC(=O)CC12CN(C)CC(CC(=O)OC(C)C)(CN(C)C1)C2=O`, for which the “activity, negative = inhibition” value was -15.3%.

As for `Cc1c(Cl)cccc1NC(=O)C[C@H]1Sc2ccccc2NC1=O`, the activity, negative = inhibition was -23.2% [at 2.29 µM].

Turning to `NCCCCCCCCCCN`, the “activity, negative = inhibition” value is -5.54%.

Take `O=C(Cc1ccccc1[N+](=O)[O-])NCc1ccccc1Cl`: the “activity, negative = inhibition” value is -12.7%.

As to `Cc1cc(C)c2cc(CN(Cc3nnnn3Cc3ccc(F)cc3)C3CCCC3)c(=O)[nH]c2c1`, the AC50 is 14.1 µM (active).

`Cc1noc(C)c1-c1ccc2ncnc(NCCN3CCOCC3)c2c1`: the AC50 was 15.8 µM (active).

As to `Cc1noc(C)c1C(=O)N1CCC2(CCCN(Cc3ccccc3)C2)CC1`, the “activity, negative = inhibition” value is -10.7%.

As to `CCn1c(SCC(=O)NC2CCCCC2)nnc1-c1cc2cccc(OC)c2o1`, the AC50 was 8.91 µM (active).

For the compound `Cc1ccc(C)c(NC(=O)C2CC3c4ccccc4C2c2ccccc23)c1` (centres undefined), the “activity, negative = inhibition” value is -5.49%.

As to `Cc1ccc(Sc2nc(C)cc(C)c2S(C)(=O)=O)cc1`, the AC50 is 10 µM (active).

For the compound `O=C(CSc1ccccn1)Nc1nc2ccc(Br)cc2s1`, the AC50 was 2.51 µM (active).

In the case of `COC(=O)Cn1c(=N)n(CCN2CCCCC2)c2ccccc21`, the “activity, negative = inhibition” value is -12%.
